Measurements: PubChem BioAssay AID1851 (National Center for Advancing Translational Sciences (NCATS), 2009)
Hit rate of the full screen: of about 16,000 compounds, about 5,100 (32%) were called active. Inconclusive results (about 25%) are left out. Calls come from the whole dose curve; as a rule, active = well fitted curve in the direction sought with a large enough effect; inconclusive = small, poorly fitted or top-dose-only effect, or effect the other way; inactive = no such curve, though single readings can be large or run the other way. The list shows a part of the results.

Each molecule was assayed against Cytochrome P450 3A4 (Homo sapiens) (UniProt P08684) (assay: Cytochrome panel assay with activity outcomes). Conditions: recombinant CYP, pro-luciferin dealkylation, luminescence, p450-cyp3a4; series mostly up to 57.1 µM.
Cytochrome P450 3A4 (Homo sapiens), sequence (P08684 whole entry, looked up): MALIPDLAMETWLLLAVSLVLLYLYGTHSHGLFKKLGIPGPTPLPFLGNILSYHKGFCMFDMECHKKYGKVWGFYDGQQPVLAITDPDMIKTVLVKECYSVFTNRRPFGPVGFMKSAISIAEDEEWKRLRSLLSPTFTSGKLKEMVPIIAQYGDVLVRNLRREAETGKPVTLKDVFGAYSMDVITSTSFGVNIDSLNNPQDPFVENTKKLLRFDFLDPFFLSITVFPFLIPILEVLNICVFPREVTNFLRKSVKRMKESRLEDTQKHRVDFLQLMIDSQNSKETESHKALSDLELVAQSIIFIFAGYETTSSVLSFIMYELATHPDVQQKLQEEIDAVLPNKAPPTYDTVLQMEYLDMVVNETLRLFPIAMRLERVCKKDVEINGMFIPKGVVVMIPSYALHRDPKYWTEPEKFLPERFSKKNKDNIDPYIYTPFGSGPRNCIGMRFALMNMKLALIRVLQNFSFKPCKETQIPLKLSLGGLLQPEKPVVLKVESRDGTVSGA
% is set by controls: 0 for no effect and ±100 for the full control effect.

AC50, inactive:
CSc1nc(C)c2c(n1)N(c1ccc(C(F)(F)F)cc1)CC2
CC(=O)c1cc(C#N)c(Oc2cccc(C(F)(F)F)c2)nc1C
CCCSc1cc(N2CCCC2)nc(-c2ccccc2)n1
O=C(O)CONC(=O)c1cc(OCC(F)(F)F)ccc1OCC(F)(F)F
NC(=O)NC(=O)Nc1ccccc1Cl
CCSc1nnc(NC(=O)C(C(F)(F)F)C(F)(F)F)s1
CC1(C)C2([N+](=O)[O-])CN3CC1([N+](=O)[O-])CN(C2)C31CCCC1
CSc1nnc2c(n1)OC(C)N(C(=O)c1ccccc1)c1ccccc1-2 (stereo unspecified)
COc1ccc(NC(=O)N2CC3(CCN(C(=O)c4cccn4C)CC3)C2)cc1
COCCn1c(=O)c(-c2cn(C)c3ccccc23)nc2cnc(Oc3cccc(Cl)c3)nc21
N#CCSc1ncnc2c1cnn2CCO
Cc1nn(CC(=O)NCCN2CCOCC2)c(C)c1[N+](=O)[O-]
O=C(c1ccncc1)N1CCC2(CC1)CN(c1ncccn1)C2
CN1C(C(=O)Nc2ccccn2)=C(O)c2sccc2S1(=O)=O
COc1ccc2c(c1)c(CC(=O)O)c(C)n2C(=O)c1ccccc1
Clc1cccc(C=NC=Nc2cccc(Cl)c2)c1
Cc1cc2nc3c(=O)[nH]c(=O)nc-3n(CC(O)C(O)C(O)CO)c2cc1C (stereo unspecified)
CCS(=O)(=O)N1CCC(C(=O)NCCN2CCN(Cc3ccccc3)CC2)CC1
CCOC(=O)COc1c(OC)cc(Cl)cc1C1Nc2ccccc2C(=O)N1c1ccc(F)cc1 (stereo unspecified)
Cc1ccc(NC(=O)C2CCN(S(=O)(=O)c3c(C)n[nH]c3C)CC2)nc1
CCCOc1cc(N)ccc1C(=O)OCCN(CC)CC
COc1ccc(NC(=O)CSC2=NC(=O)CC(C)=N2)cc1
N[C@H](C(=O)O)c1ccc(C(=O)O)c(O)c1
CC(=O)NNC(=O)C(O)(c1ccccc1)c1ccccc1
COCC(=O)N1CCC2(CC1)CN(C(=O)Nc1ccccc1)C2
Cc1ccc(/C=N/n2c(COc3ccccc3)n[nH]c2=S)s1
CN(C)CCNc1oc(COc2ccc(Cl)cc2Cl)nc1C#N
COc1ccc(-c2ccc(=N)n(CCCC(=O)O)n2)cc1
O=[N+]([O-])c1cc(/C=N/N2CCN(C3c4ccccc4-c4ccccc43)CC2)ccc1Cl
CCOc1ccc(NC(=O)C(=O)NCC2CCCN2CC)cc1 (stereo unspecified)
O=C(Cc1ccccc1)N/N=C/C=C/c1cccc([N+](=O)[O-])c1
COc1ccc(-c2nc3cnc(N4CCN(C)CC4)nc3n(C)c2=O)cc1

AC50, active:
COCCn1c(=O)c(CCc2ccccc2)nc2cnc(Oc3cccc(Cl)c3)nc21 0.794 µM
COc1cc2c(cc1OC)C(C(=O)Nc1ccc3c(c1)OCCO3)C(c1cccnc1)N(C)C2=O (stereo unspecified) 28.2 µM
CC(C)OC(=O)c1nnn(-c2nonc2N)c1CSc1ccccn1 0.398 µM
CNc1ncnc2ccc(-c3ccccc3OC)cc12 20 µM
CC(C)c1cccc2c([Si](C)(C)C)c3c(nc12)-c1cccc(=O)n1C3 25.1 µM
CO[C@H]1COC(=O)C/C=C\[C@H](C)[C@@H](OC)COC(=O)[C@H](Cc2ccccc2)NC(=O)C/C=C\[C@@H]1C 3.16 µM
COc1ccc2nc(C)cc(SCC(=O)NNC(=O)COc3ccccc3)c2c1 2.82 µM
CC(C)n1nnnc1SCC(=O)NCc1ccc2c(c1)OCO2 0.891 µM
Fc1ccc2c(c1)C(c1ccncc1)=NNC(c1ccc(Cl)cc1)=N2 1.78 µM
CC(=O)Nc1ccc(S(=O)(=O)NC(CC(=O)NCCC2=CCCCC2)C(C)C)cc1 (stereo unspecified) 15.8 µM
O=C(CCN1C(=O)/C(=C/c2cccc(Br)c2)SC1=S)NNC(=O)c1cccnc1 3.16 µM
CCOC(=O)c1c(-c2ccc(C)o2)csc1NC(=S)NC(=O)N(C)C 15.8 µM
COc1ccccc1Cn1nnc2c(=O)[nH]c(C3CCN(C(=O)c4ccc(C)cc4)CC3)nc21 1.58 µM
N#Cc1cccc(-c2nc(NCc3cccnc3)c3ccccc3n2)c1 5.01 µM
Fc1cccc(Cl)c1CSc1ncn[nH]1 4.47 µM
O=C(Nc1nnc(SCc2c(Cl)cccc2Cl)s1)C1CCCO1 (stereo unspecified) 12.6 µM
Cc1cccc(CNc2cc(-c3ccccc3CN(C)C)ncn2)c1 15.8 µM
CCOc1cc(NC(=S)NCC2CCCO2)c(OCC)cc1NC(=O)c1cccc(C)c1 (stereo unspecified) 12.6 µM
CN(C)c1ncc2nc(-c3cccs3)c(=O)n(C[C@H]3CCCO3)c2n1 25.1 µM
CCCC(=O)Nc1cccc(Oc2nc(C)cc(C)c2C#N)c1 14.1 µM
COc1ccc(C2CC(=O)CC(=O)C2n2cncn2)cc1 (stereo unspecified) 2.24 µM
CC(=O)c1cn(CC(=O)Nc2c(C)cccc2C)c2ccccc12 11.2 µM
O=c1c(-c2cc(F)cc(F)c2)nc2cnc(N3CCNCC3)nc2n1C1CC1 25.1 µM
O=S(=O)(N/N=C\c1cccn1-c1ccccc1)c1ccc2ccccc2c1 7.08 µM
Fc1ccc(Cn2c(SCc3ccc(F)c(F)c3)nnc2C(F)(F)F)cc1 15.8 µM
CCn1c(SCc2nc3ccccc3[nH]2)nnc1-c1ccc(OC)cc1 3.16 µM
CCCCCC1=C2CNC(Cc3ccccc3)(C(=O)OC)C=C2C(C)C1=O (stereo unspecified) 15.8 µM
Cc1ccccc1-n1nc2c(c1NC(=O)c1ccc(S(=O)(=O)N(C)C)cc1)CSC2 14.1 µM
Cc1cc(N2CCOCC2)nc(SCc2ccc(Cl)cc2Cl)n1 2.24 µM
CCO[C@H](c1cc(OC)cc([N+](=O)[O-])c1OC)[C@H](C)/C=C\CC(=O)OC 3.98 µM
COc1ccc(/C=N/n2cnc3c([nH]c4ccc(Br)cc43)c2=O)cc1CN1CCOCC1 5.01 µM
CS(=O)(=O)Nc1cccc(-c2cncnc2Nc2ccccc2)c1 0.501 µM
COc1ccc(-c2nc3cnc(N4CCNCC4)nc3n(C3CC3)c2=O)cc1 10 µM
CC(c1ccc(Cl)cc1)n1c(-c2ccc3ccccc3n2)n[nH]c1=S (stereo unspecified) 7.94 µM
COc1ccc(-n2c(=O)c(-c3cccs3)nc3cnc(OC)nc32)cc1 7.94 µM
C=C(C)C1CC=C(C)/C(=N/NC(=O)c2ccc(NC(=O)c3cccc(C)c3)cc2)C1 (stereo unspecified) 12.6 µM
COc1cccc([C@@H]2Oc3ccc(OC)cc3/C(=N/O[C@@H](C)CN3CCCCc4nc(C)c(C)cc43)[C@@H]2O)c1 3.98 µM
N#Cc1c(-c2ccccc2)no[n+]1[O-] 12.6 µM
N#Cc1ccccc1-c1ccc2ncnc(NCCN3CCOCC3)c2c1 10 µM
COc1cc2cc(CN(CCCO)S(=O)(=O)c3ccccc3Cl)c(=O)[nH]c2cc1OC 14.1 µM
CC(NC(=O)CCSc1nc(-c2ccc3c(c2)OCO3)cc(C(F)(F)F)n1)c1ccccc1 (stereo unspecified) 0.0398 µM
N#Cc1c(NC(=O)C2CC(c3ccccc3Cl)=NO2)sc2c1CCC2 (stereo unspecified) 5.01 µM
COC(=O)c1ccccc1OCC(=O)N1CCN(c2ccc(Cl)cc2)CC1 15.8 µM
COc1ccc(/C=C/c2ccncc2)cc1 1.58 µM
COC(=O)[C@@]1(Cc2ccc(OC)cc2)[C@H]2c3cc(C(=O)N4CCCC4)n(CCc4c[nH]c5ccc(O)cc45)c3C[C@H]2CN1C(=O)c1ccccc1 1.58 µM
O=C(CSc1nnc(Cn2nnc3ccccc32)o1)Nc1cccc(Cl)c1 8.91 µM

activity, negative = inhibition, inactive:
COC(=O)C1CCC(C)(C(=O)Nc2ccccc2)C1(C)C (stereo unspecified) -9.58% [at 11.4 µM]
COc1ccc2c3c(ccc2c1)N[C@H](C(=O)O)CC3 -10.2% [at 11.4 µM]
Cc1cc(C)c2nc3c(c([C@H](O)[C@@H]4CCCCN4)c2c1)CC/C3=C/c1ccc(Cl)cc1 -1.86% [at 11.4 µM]
OCCN(Cc1ccccc1)Cc1cccc(Cl)c1Cl 9.74% [at 11.4 µM]
Cc1nc(NC(=O)c2ccccc2)sc1-c1csc(Nc2ccc(Cl)cc2)n1 3.11% [at 2.29 µM]
CC1CCN(CCCCOc2ccccc2[N+](=O)[O-])CC1 -4.5% [at 2.29 µM]
O=C(Nc1ccc(-c2cn3ccccc3n2)cc1)c1cc(Br)ccc1O -18.7% [at 11.4 µM]
CCN1C(=O)/C(=C/C=C2/SCCN2C)SC1=S 0.316% [at 2.29 µM]
Cc1cc(C)n(-c2nc(NCC(C)O)c3c4c(sc3n2)COC(C)(C)C4)n1 (stereo unspecified) -17.9% [at 11.4 µM]
Cc1ccc(OCC(=O)NC2=NCCS2)cc1 -22.5% [at 11.4 µM]
CC1=c2c(oc3cc(O)c(Nc4c(C)cc(O)cc4O)c(C)c23)=CC(=O)C1=Nc1c(C)cc(O)cc1O -19.4% [at 11.4 µM]
Cc1ccc(S(=O)(=O)NC(=O)Nc2ncn[nH]2)cc1 -2.15% [at 11.4 µM]
NC(=O)c1ccc[n+](CC(=O)OCCC23CC4CC(CC(C4)C2)C3)c1 -1.21% [at 2.29 µM]
Nc1ncnc2c1nc(-c1ccccc1)n2[C@H]1O[C@@H](CO)[C@@H](O)[C@H]1O -3.38% [at 11.4 µM]
CCOC(=O)c1ccc(-c2ccc(CO)o2)cc1 1.82% [at 2.29 µM]
O=S(=O)(O)c1cc(N=Nc2cccc3ccccc23)c(O)c2ncccc12 -5.6% [at 11.4 µM]
O=C(O)c1ccc(NS(=O)(=O)Cc2ccccc2)cc1 -11.2% [at 11.4 µM]
O=C(Nc1cc2ccccc2oc1=O)C1CCCCC1 10.7% [at 2.29 µM]
